Experiments:
Experiment in all cases: PBM binding z-score (relative to random genomic background probes); higher = stronger binding; sequences stand for … in GC…GCGATTGACAGCGTAGAATGAAGG
[1] = system: PPARg:RXRa DBDmut IVT, anti-RXR (DBD mutation: RXRa K156A/R161A, NR concentration 270 nM, RXRa partner concentration 90 nM)
Summary of the method: (§1)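 Custom Agilent 4×180K protein-binding microarrays carried double-stranded probes. Their 34-nt variable regions held direct-repeat seeds, single-nucleotide variants, half-site ablations and random human genomic background sequences. Arrays were incubated 1 h with ligand-free nuclear receptor dimers in PBS pH 7.4, 2% milk, 0.02% Triton X-100, 1 mM DTT, 0.2 mg/mL BSA and 0.4 mg/ml salmon testes DNA. Antibodies against each partner (one per run) detected binding, and scanned fluorescence was regression-normalized. Binding z-scores use random background probes as reference.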

[2] = system: PPARg:RXRa IVT, anti-PPARg (NR concentration 270 nM, RXRa partner concentration 90 nM)
Summary of the method: as §1

[3] = system: PPARg DBDmut:RXRa IVT, anti-PPARg (DBD mutation: PPARg1 K132A/R137A, NR concentration 270 nM, RXRa partner concentration 90 nM)
Summary of the method: as §1

[4] = system: PPARg DBDmut IVT, anti-PPARg (DBD mutation: PPARg1 K132A/R137A, NR concentration 270 nM)
Summary of the method: as §1

[5] = system: PPARg homodimer (NR concentration 180 nM)
Summary of the method: as §1

[6] = system: PXR:RXRa (NR concentration 270 nM, RXRa partner concentration 90 nM)
Summary of the method: as §1

[7] = system: PXR homodimer (NR concentration 270 nM)
Summary of the method: as §1

[8] = system: RARa:RXR (NR concentration 270 nM, RXRa partner concentration 90 nM)
Summary of the method: as §1

[9] = system: RARa homodimer (NR concentration 270 nM)
Summary of the method: as §1

[10] = system: RARb:RXRa (NR concentration 270 nM, RXRa partner concentration 90 nM)
Summary of the method: as §1

[11] = system: RARb homodimer (NR concentration 270 nM)
Summary of the method: as §1

[12] = system: RARg:RXRa (NR concentration 270 nM, RXRa partner concentration 90 nM)
Summary of the method: as §1

[13] = system: RARg homodimer (NR concentration 270 nM)
Summary of the method: as §1

[14] = system: RXRa DBDmut IVT, anti-RXR (DBD mutation: RXRa K156A/R161A, NR concentration 90 nM)
Summary of the method: as §1

[15] = system: RXRa homodimer (NR concentration 180 nM)
Summary of the method: as §1

[16] = system: THRa:RXRa (NR concentration 90 nM, RXRa partner concentration 90 nM)
Summary of the method: as §1

[17] = system: THRa homodimer (NR concentration 90 nM)
Summary of the method: as §1

[18] = system: VDR homodimer (NR concentration 270 nM)
Summary of the method: as §1

Sequence	PBM binding z-score [1]	PBM binding z-score [2]	PBM binding z-score [3]	PBM binding z-score [4]	PBM binding z-score [5]	PBM binding z-score [6]	PBM binding z-score [7]	PBM binding z-score [8]	PBM binding z-score [9]	PBM binding z-score [10]	PBM binding z-score [11]	PBM binding z-score [12]	PBM binding z-score [13]	PBM binding z-score [14]	PBM binding z-score [15]	PBM binding z-score [16]	PBM binding z-score [17]	PBM binding z-score [18]
TAGCCTAGGTCATGCGGGCCAGAATAGTGTCGGC	1.69	2.9	-0.0114	-0.646	0.886	1.66	-0.503	2.58	-0.8	3.83	2.94	4.18	4.34	0.571	3.18	3.03	0.922	0.435
AGAACGAGGGCACGTTGAGTTGATAGCAGAGTAG	3.79	3.75	0.741	-0.039	0.701	1.33	0.471	0.629	-0.287	2.42	1.28	1.84	1.95	1.8	1.36	1.82	0.141	2.13
ATATGTAGGTTCGCTGGGGTCATTCAGACTAGGC	3.5	3.76	1.92	1.5	2.78	6.18	12.4	6.02	1.12	2.72	3.35	4.07	2.35	3.6	5.54	4.11	3.34	9.1
TCTGCTTGGTCAGTTGGTCAGCTAACGAGCTGCC	0.546	0.646	-0.341	0.287	-1.35	-0.535	-1.14	-0.645	-1.41	0.775	0.226	-0.172	-0.0396	-0.00109	-0.439	-0.465	-0.841	-1.2
TCTTGTAGATCATTAGAGGTTAAGAAAGTGCGCT	1.84	1.01	0.756	0.793	0.628	3.16	0.436	1.89	0.575	1.01	1.19	0.881	0.586	0.77	1.42	2.67	-0.124	0.446
CCCAGCAGGCCAATCTGGGTCACTCAAGGCTTGA	3.08	4.97	-0.484	-1.45	0.339	1.31	-0.346	1.46	-0.731	1.63	2.53	1.29	1.5	-0.496	0.923	3.73	0.49	-0.172
TCAGACAGGTGAAGGTAACTCACGTACGCAGTCG	2.67	1.17	0.022	-0.274	0.847	0.479	-0.00874	0.651	0.536	1.07	0.616	0.706	0.586	1.3	0.939	0.624	0.0497	-0.22
TTTCGGAGGACACGAAGGTCAGAGCTTTCCAGAG	0.209	1.38	-0.89	-0.892	1.79	2.42	1.37	2.56	0.837	3.51	3.81	3.45	4.21	0.363	2.22	3.06	1.45	1.86
CCGACTGGGGCAAAGGTTACCATTCTCAGTACGA	4.87	5.9	0.712	0.351	3.82	2.41	-0.502	3.87	-0.539	2.39	2.08	3.4	1.6	0.683	3.26	1.66	-0.246	-0.419
CTCGAAAGCTCGGTTGAGGTGAGTATACGGATAA	-0.672	-0.193	-0.22	-0.607	-0.84	-0.305	-0.679	0.034	-0.648	-0.166	-0.282	-0.264	-0.254	-0.28	-0.256	1.85	1.03	-0.293
CGAACTAGGTCAGACCAGGACAGTGAAGGATGAT	7.38	7.63	1.83	0.713	0.868	1.61	-0.171	1.37	-0.466	3.2	2.36	2.82	3.53	0.518	1.51	4.75	0.741	-0.102
GATACATGGTCAAGGCCAGAGTACGCGTATTGAT	0.0376	0.621	-0.439	0.11	-0.243	-0.158	-0.13	-0.204	-0.125	1.25	0.856	0.785	0.985	-0.244	0.439	0.149	-0.41	0.0812
TGAATGATGTTATAAGATCAGGGAACGTTGCAAA	-1.12	-0.0889	0.204	0.597	-0.0286	-0.22	-0.193	0.123	0.481	-0.32	-0.648	0.116	0.244	-1.01	0.153	-0.185	-0.281	-0.22
TGTCAAAGTTCAAAGGTAACGGAAGTATCCACAC	0.604	4.88	1.63	2.48	3.69	5.74	3.74	6.93	1.65	5.07	3.76	6.56	5.94	4.29	7.52	2.99	0.158	4.06
TCGAGTAGGTTACCAATGGAGCATTCAGCTTTCT	3.08	2.37	-0.0505	-0.361	-0.556	-0.0122	-0.741	-0.35	-0.787	0.629	-0.304	0.18	0.258	0.293	0.319	-0.213	-0.898	-0.759

Source: the supplement of paper PMC6555819
